# Hits are enriched below; roughly 27% of the tested compounds scored in any of these assays.
# CYP2C19 act: cytochrome P450 2C19 (human) activation; P33261; recombinant CYP2C19, luciferin-H EGE luminescence; hits give high values; 0 = fully inhibited enzyme, 1 = untreated enzyme; activation factor at 5 µM; 96,000 tested, under 10 active; AID 1025;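 active = activation factor of at least 2 at 5 µM in the primary screen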
# CYP2C19 inh: blocks human cytochrome P450 2C19 | P33261 | CYP2C19 Supersomes, luciferin-H EGE luminescence, 30 min | inhibition, % at 5 µM | 96,000 tested, 21% active | AID 778;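 active = CYP2C19 inhibition above a set limit at 5 µM in the primary screen, cut at about 50% in these data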
# Cav3 T inh: inhibitors of human Cav3.2 T-type calcium channel; O95180; Cav3.2-expressing cells, Fluo-4 calcium fluorescence FDSS; hits give low values; B-score at 10 µM; 100,000 tested, 4% active;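 active = single-dose well whose peak fluorescence ratio is a statistical outlier from its plate by either plate-standardised score or position-corrected B-score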
# CYP2C9 act: CYP2C9 (human) activation; recombinant CYP2C9, luciferin-H conversion, luminescence; hits give high values; factor 1 = untreated enzyme, 0 = blocked; activation factor at 5 µM; 96,000 tested, 1.4% active; AID 1024;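 active = activation factor of 2 or more for CYP2C9 at a 5 µM dose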
# Target sequence (P11712 whole entry, looked up): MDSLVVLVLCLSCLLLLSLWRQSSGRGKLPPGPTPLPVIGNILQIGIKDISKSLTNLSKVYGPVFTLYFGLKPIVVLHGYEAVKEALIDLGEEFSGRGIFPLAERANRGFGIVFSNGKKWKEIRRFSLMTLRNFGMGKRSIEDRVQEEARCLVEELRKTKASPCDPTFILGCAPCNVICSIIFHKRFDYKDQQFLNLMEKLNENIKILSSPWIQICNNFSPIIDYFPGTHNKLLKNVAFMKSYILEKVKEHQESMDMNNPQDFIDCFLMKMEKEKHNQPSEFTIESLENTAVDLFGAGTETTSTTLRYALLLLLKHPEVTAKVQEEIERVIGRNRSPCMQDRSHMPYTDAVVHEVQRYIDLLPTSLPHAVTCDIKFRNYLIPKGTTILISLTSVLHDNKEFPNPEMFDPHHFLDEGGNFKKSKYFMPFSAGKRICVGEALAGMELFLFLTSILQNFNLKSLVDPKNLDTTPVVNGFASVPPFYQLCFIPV
# CYP2C9 inh: human CYP2C9 inhibition; P11712; CYP2C9 Supersomes, luciferin-H conversion, luminescence; inhibition, % at 5 µM; 96,000 tested, 20% active; AID 777;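 active = blocking of liver enzyme CYP2C9 beyond about 50% at 5 µM, limit read from the data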
# Hits are given with their value; i = inactive; nt = no result given.
SMILES,CYP2C19 act,CYP2C19 inh,Cav3 T inh,CYP2C9 act,CYP2C9 inh
CNS(=O)(=O)c1ccc(NC(=O)c2nc3nc(C)cc(C(F)F)n3n2)cc1,i,i,i,i,i
CCc1ccc(NC(=O)c2noc3c2CCc2ccccc2-3)cc1,i,i,i,2.1,i
COc1cccc(=O)c2c(C)n(C)c(C)c12,i,i,i,i,i
COC(=O)[C@@H]1C[C@H]2CC[C@H](O)C[C@H]2N1Cc1ccc(-c2ccccc2)cc1,nt,nt,i,nt,nt
O=C(CSc1ncc(C(F)(F)F)cc1Cl)N1CCN(S(=O)(=O)c2ccc(Cl)cc2)CC1,i,79,nt,i,i
CSCCC(NC(=O)c1occc1C)C(=O)O (stereo unspecified),i,i,i,i,i
O=C1C(Cc2ccc(O)cc2)NC(=S)N1c1ccccc1 (stereo unspecified),i,56.9,i,i,i
Cc1ccc(S(=O)(=O)N2CCN(C(=O)N(C)C)CC2)cc1C,i,56,i,i,i
C=C(C)CSc1nnc(-c2ccccc2)n1N,i,i,nt,i,i
c1ccc(Cc2nc3ccccc3n2Cc2ccccc2)cc1,i,i,-4.34,i,91.6
O=C(C1COc2ccccc2O1)N1CCN(c2ccccc2)CC1 (stereo unspecified),i,85,i,i,75
O=C(Oc1ccc(-n2cnnn2)cc1)c1ccco1,i,i,i,i,i
NC(=O)CC1NC(=O)c2cc([N+](=O)[O-])cc(I)c2OCCC(C(N)=O)NC(=O)[C@@H]2CCCN2C1=O (stereo partly specified),nt,nt,i,nt,nt
CCN1C(=O)CC(C(=O)O)SC1=Nc1ccc(OC)cc1 (stereo unspecified),i,i,i,i,i
Cc1ccc2nc(SCC(=O)Nc3cc(C)on3)[nH]c2c1,i,76,i,i,78
COc1cccc(-c2nc(N3CCCCC3C)c3ccccc3n2)c1O (stereo unspecified),i,i,i,i,84
CCOC(=O)Cn1c(=NC(=O)CSC(C)=O)sc2ccccc21,i,i,-9.42,i,81.0
COc1ccc(CN2CCCCC2c2cccnc2)c(OC)c1C (stereo unspecified),i,i,i,i,i
NC(=O)CSc1nc2scc(-c3ccco3)c2c(=O)n1-c1ccccc1,i,i,i,i,i
Cc1cc(C)cc(N2CC34C=CC(O3)C(C(=O)OCC(=O)NCc3ccco3)C4C2=O)c1 (stereo unspecified),i,i,i,i,i
CC(C)CCNC(=O)c1onc(CSc2ccccn2)c1C(=O)NCCC(C)C,nt,nt,i,nt,nt
Cn1c(=O)c2c(nc(NC3CCCCC3)n2CC(=O)C23CC4CC(CC(C4)C2)C3)n(C)c1=O,nt,nt,-5.8,nt,nt
COc1ccc(CCNS(=O)(=O)c2cccc(S(=O)(=O)N3CCCC3)c2)cc1OC,i,96,i,i,84
CCN(CC)S(=O)(=O)N1CCC(C(=O)NC2CCCc3ccccc32)CC1 (stereo unspecified),nt,nt,i,nt,nt
O=C(CNCCC1=CCCCC1)Nc1ccc(N2CCCCCC2)cc1,i,i,-5.1,i,i
SMILES,CYP2C19 act,CYP2C19 inh,Cav3 T inh,CYP2C9 act,CYP2C9 inh
Cc1nc(SCn2nnc3ccccc3c2=O)nc(C)c1C,i,75.2,i,i,i
Cc1noc2c1C(c1ccc(N(C)C)cc1)C1=C(CC(C)(C)CC1=O)N2 (stereo unspecified),i,76.2,i,i,i
COc1ccc(N=C2SC(C(=O)Nc3ccc4c(c3)OCO4)CC(=O)N2C)cc1 (stereo unspecified),i,i,i,i,73
CCOC(=O)C(C)Oc1ccc(C2NC(=O)NC(C)=C2C(=O)Nc2ccccc2C)cc1 (stereo unspecified),i,i,i,i,i
CC(C)NC1=C(Cl)C(=O)c2ccccc2C1=O,i,90,i,i,i
COCC(=O)Nc1ccccc1C#N,i,i,nt,i,i
O=C(CSc1nnc(-c2cc(-c3cccs3)nc3ccccc23)o1)NC1CCCCC1,i,i,i,i,50
COc1ccc(Cl)cc1NC(=O)C12CCC(C)(C(=O)O1)C2(C)C (stereo unspecified),i,83.1,i,i,i
CCCc1[nH]nc2c1C(c1ccc(OC)c(CSC3=NCCS3)c1)C(C#N)=C(N)O2 (stereo unspecified),i,i,i,i,57.8
CC(=O)Oc1ccc(-c2csc(Nc3cccnc3)n2)cc1,i,i,i,i,i
CCOC(=O)Cn1cnc2sc3c(c2c1=O)CCC3,i,i,i,i,i
